# According to the supplement of paper PMC8728848:
# Only a selection was taken, and the strongest signals are over-represented in it overall.
# Tests used:
# Assay in all cases: glycan array binding signal (z-score within array); higher = stronger binding
# [1] = test system: Fuc(a1-2)Gal(b1-3)GalNAc(b1-3)Gal(a1-4)Gal(b1-4)Glc; details: glycan notation: IUPAC condensed, linker removed
# How it was run: (§1)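 Columns mapping to the same glycan were averaged after glycan names were converted to IUPAC-condensed notation. The data come from 3228 arrays in the Consortium for Functional Glycomics database, limited to those with an available protein sequence. Binding is reported as a within-array Z-score averaged across arrays of one protein sequence and across linkers.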
# [2] = test system: Fuc(a1-2)Gal(b1-3)GlcNAc(b1-2)Man(a1-3)[Fuc(a1-2)Gal(b1-3)GlcNAc(b1-2)Man(a1-6)]Man(b1-4)GlcNAc(b1-4)GlcNAc; details: glycan notation: IUPAC condensed, linker removed
# How it was run: as §1
# [3] = test system: Fuc(a1-2)Gal(b1-3)[Fuc(a1-4)]GlcNAc(b1-2)Man(a1-6)[Fuc(a1-2)Gal(b1-3)[Fuc(a1-4)]GlcNAc(b1-2)Man(a1-3)]Man(b1-4)GlcNAc(b1-4)[Fuc(a1-6)]GlcNAc; details: glycan notation: IUPAC condensed, linker removed
# How it was run: as §1
# [4] = test system: Fuc(a1-2)Gal(b1-3)[Fuc(a1-4)]GlcNAc; details: glycan notation: IUPAC condensed, linker removed
# How it was run: as §1
# Fuc(a1-2)Gal(b1-3)GalNAc = details: glycan notation: IUPAC condensed, linker removed
# How it was run: as §1
# [5] = test system: Fuc(a1-2)Gal(b1-3)GalNAc(a1-3)[Fuc(a1-2)]Gal(b1-4)Glc; details: glycan notation: IUPAC condensed, linker removed
# How it was run: as §1
# [6] = test system: Fuc(a1-2)Gal(b1-3)[Fuc(a1-4)]GlcNAc(b1-2)Man(a1-3)[Fuc(a1-2)Gal(b1-3)[Fuc(a1-4)]GlcNAc(b1-2)Man(a1-3)]Man(b1-4)GlcNAc(b1-4)GlcNAc; details: glycan notation: IUPAC condensed, linker removed; mutation: R125K
# How it was run: as §1
# [7] = test system: Fuc(a1-2)Gal(b1-4)Fuc(a1-3)]GlcNAc(b1-2)Man(a1-3)[Fuc(a1-2)Gal(b1-4)[Fuc(a1-3)]GlcNAc(b1-2)Man(a1-6)]Man(b1-4)GlcNAc(b1-4)GlcNAc; details: glycan notation: IUPAC condensed, linker removed; mutation: R125K
# How it was run: as §1
# Fuc(a1-2)Gal(b1-3)GlcNAc = details: glycan notation: IUPAC condensed, linker removed
# How it was run: as §1
# [8] = test system: Fuc(a1-2)Gal(b1-3)[Fuc(a1-4)]GlcNAc(b1-2)Man(a1-3)[Fuc(a1-2)Gal(b1-3)[Fuc(a1-4)]GlcNAc(b1-2)Man(a1-6)]Man(b1-4)GlcNAc(b1-4)GlcNAc; details: glycan notation: IUPAC condensed, linker removed
# How it was run: as §1
# Fuc(a1-2)Gal(b1-4)Glc6S = details: glycan notation: IUPAC condensed, linker removed
# How it was run: as §1
# [9] = test system: Fuc(a1-2)Gal(b1-3)GalNAc(a1-3)[Fuc(a1-2)]Gal(b1-4)GlcNAc; details: glycan notation: IUPAC condensed, linker removed
# How it was run: as §1
# [10] = test system: Fuc(a1-2)Gal(b1-3)GlcNAc(b1-3)[Gal(b1-4)GlcNAc(b1-6)]Gal(b1-4)Glc; details: glycan notation: IUPAC condensed, linker removed
# How it was run: as §1
# [11] = test system: Fuc(a1-2)Gal(b1-3)GlcNAc(b1-3)[Neu5Ac(a2-6)Gal(b1-4)GlcNAc(b1-6)]Gal(b1-4)Glc; details: glycan notation: IUPAC condensed, linker removed
# How it was run: as §1
# [12] = test system: Fuc(a1-2)Gal(b1-3)[Fuc(a1-4)]GlcNAc(b1-3)[Gal(b1-4)GlcNAc(b1-6)]Gal(b1-4)Glc; details: glycan notation: IUPAC condensed, linker removed
# How it was run: as §1
# [13] = test system: Fuc(a1-2)Gal(b1-4)GlcNAc(b1-2)Man(a1-3)[Fuc(a1-2)Gal(b1-4)GlcNAc(b1-2)Man(a1-6)]Man(b1-4)GlcNAc(b1-4)GlcNAc; details: glycan notation: IUPAC condensed, linker removed
# How it was run: as §1
# [14] = test system: Fuc(a1-2)Gal(b1-3)GalNAc(b1-3)Gal(b1-4)Glc; details: glycan notation: IUPAC condensed, linker removed
# How it was run: as §1
# [15] = test system: Fuc(a1-2)Gal(b1-3)GlcNAc(b1-3)Gal(b1-4)Glc; details: glycan notation: IUPAC condensed, linker removed
# How it was run: as §1
# [16] = test system: Fuc(a1-2)Gal(b1-3)GalNAc(b1-4)[Neu5Ac(a2-3)]Gal(b1-4)Glc; details: glycan notation: IUPAC condensed, linker removed
# How it was run: as §1
# [17] = test system: Fuc(a1-2)Gal(b1-3)GalNAc(b1-3)Gal; details: glycan notation: IUPAC condensed, linker removed
# How it was run: as §1
# CHI3L1 (Homo sapiens), P36222, sequence (P36222 whole entry): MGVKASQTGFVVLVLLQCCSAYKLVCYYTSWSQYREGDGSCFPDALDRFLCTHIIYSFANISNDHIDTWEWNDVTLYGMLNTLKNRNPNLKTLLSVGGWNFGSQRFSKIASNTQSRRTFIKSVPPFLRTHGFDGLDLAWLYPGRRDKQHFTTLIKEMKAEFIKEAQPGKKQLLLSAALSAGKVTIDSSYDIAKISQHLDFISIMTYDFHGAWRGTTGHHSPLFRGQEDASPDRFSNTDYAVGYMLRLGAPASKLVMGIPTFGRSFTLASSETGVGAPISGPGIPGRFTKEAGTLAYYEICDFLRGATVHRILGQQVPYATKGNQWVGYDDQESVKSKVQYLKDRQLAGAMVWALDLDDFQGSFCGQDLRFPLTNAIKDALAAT
# PILRb (Mus musculus), Q2YSF2, sequence (Q2YSF2 entry or part of it): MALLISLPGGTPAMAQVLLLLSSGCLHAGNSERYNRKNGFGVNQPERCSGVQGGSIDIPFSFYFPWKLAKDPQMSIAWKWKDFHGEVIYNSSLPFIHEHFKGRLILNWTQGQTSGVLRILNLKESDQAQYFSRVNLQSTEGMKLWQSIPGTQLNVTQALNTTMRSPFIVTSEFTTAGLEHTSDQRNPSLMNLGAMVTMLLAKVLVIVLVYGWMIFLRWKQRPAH
# PILRa (Mus musculus), Q2YSF3, sequence (Q2YSF3 entry or part of it): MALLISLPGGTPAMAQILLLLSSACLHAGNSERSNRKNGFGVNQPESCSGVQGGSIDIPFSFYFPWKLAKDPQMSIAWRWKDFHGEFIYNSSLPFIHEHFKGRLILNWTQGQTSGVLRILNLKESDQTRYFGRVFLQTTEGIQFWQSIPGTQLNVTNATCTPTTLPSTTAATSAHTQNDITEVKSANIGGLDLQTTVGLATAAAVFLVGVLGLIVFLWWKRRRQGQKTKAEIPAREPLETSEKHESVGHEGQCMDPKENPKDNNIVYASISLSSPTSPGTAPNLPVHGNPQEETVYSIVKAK
# Avaren (Actinomycete K97), sequence (chain, as listed by the source): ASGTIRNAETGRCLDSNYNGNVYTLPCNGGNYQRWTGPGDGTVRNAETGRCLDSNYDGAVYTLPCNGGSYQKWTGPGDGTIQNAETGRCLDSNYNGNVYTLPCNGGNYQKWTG
# C3b (Homo sapiens), P01024, sequence (P01024 23-667): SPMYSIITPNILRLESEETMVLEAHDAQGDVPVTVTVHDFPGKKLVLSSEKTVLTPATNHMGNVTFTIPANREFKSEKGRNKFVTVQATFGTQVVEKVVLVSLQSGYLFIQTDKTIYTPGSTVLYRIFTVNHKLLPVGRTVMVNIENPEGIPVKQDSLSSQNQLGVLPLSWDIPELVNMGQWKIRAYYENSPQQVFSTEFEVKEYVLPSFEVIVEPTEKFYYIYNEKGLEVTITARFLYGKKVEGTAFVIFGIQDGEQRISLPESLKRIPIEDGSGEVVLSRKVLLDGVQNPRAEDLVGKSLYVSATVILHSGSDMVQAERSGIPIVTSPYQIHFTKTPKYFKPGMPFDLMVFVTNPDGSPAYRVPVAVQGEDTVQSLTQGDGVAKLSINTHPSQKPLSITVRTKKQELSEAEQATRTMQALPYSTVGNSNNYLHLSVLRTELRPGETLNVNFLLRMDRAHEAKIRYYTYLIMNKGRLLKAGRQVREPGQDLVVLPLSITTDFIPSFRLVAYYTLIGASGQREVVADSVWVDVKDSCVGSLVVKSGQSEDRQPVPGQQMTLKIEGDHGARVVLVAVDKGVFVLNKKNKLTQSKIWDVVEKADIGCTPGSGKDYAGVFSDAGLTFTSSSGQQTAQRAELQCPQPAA
# 6RG (Lolium perenne), sequence (chain, as listed by the source): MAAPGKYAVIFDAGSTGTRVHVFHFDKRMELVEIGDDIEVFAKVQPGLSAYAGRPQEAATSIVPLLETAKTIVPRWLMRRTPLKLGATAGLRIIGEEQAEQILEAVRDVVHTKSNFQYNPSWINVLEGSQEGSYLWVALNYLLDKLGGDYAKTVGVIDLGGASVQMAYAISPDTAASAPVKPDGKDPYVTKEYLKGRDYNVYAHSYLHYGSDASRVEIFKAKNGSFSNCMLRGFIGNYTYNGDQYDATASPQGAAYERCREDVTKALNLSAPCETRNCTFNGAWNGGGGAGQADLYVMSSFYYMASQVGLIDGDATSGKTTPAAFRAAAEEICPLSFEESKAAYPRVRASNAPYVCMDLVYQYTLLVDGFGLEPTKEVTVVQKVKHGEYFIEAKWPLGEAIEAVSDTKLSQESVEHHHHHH
# Aggrecan (Rattus norvegicus), NP_071526, sequence (chain, as listed by the source): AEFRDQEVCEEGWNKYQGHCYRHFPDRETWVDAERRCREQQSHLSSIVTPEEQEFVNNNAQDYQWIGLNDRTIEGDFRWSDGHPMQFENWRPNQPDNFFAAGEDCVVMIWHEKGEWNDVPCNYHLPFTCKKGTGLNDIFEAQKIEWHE
# Regenerating Gene IV (Homo sapiens), Q9BYZ8, sequence (Q9BYZ8 whole entry, looked up): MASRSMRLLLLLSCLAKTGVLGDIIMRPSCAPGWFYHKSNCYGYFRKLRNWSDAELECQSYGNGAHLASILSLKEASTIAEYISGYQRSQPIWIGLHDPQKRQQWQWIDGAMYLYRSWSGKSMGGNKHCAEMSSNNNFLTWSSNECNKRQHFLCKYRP
# CHT (Homo sapiens), sequence (chain, as listed by the source): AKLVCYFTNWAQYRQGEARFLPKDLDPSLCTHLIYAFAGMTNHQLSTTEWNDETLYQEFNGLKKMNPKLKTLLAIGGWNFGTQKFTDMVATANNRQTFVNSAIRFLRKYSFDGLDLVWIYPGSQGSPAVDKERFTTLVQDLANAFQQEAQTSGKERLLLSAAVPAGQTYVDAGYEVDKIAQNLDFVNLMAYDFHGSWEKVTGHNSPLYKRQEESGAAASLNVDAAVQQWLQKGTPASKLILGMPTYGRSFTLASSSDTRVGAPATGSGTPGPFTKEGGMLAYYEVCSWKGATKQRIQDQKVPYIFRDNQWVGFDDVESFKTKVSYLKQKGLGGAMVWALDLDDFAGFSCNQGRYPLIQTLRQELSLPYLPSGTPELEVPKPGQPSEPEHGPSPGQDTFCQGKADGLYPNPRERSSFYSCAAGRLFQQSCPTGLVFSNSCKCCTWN
substance,measurement,setting,value
"Aggrecan (Rattus norvegicus), NP_071526",glycan array binding signal (z-score),[1],-0.123
"CHI3L1 (Homo sapiens), P36222",glycan array binding signal (z-score),[2],-0.032
same,glycan array binding signal (z-score),[3],0.653
same,glycan array binding signal (z-score),[4],5.09
CHT (Homo sapiens),glycan array binding signal (z-score),"Fuc(a1-2)Gal(b1-3)GalNAc; mutation: D138V, E140I",0.451
"Siglec-8 (Homo sapiens), Q9NYZ4",glycan array binding signal (z-score),[5]; mutation: R125K,0.206
same,glycan array binding signal (z-score),[1]; mutation: R125K,-0.14
same,glycan array binding signal (z-score),Fuc(a1-2)Gal(b1-3)GalNAc; mutation: R125K,-0.339
same,glycan array binding signal (z-score),[2],0.028
same,glycan array binding signal (z-score),[6],1.44
same,glycan array binding signal (z-score),[7],2.42
"PILRb (Mus musculus), Q2YSF2",glycan array binding signal (z-score),[1],-0.245
same,glycan array binding signal (z-score),Fuc(a1-2)Gal(b1-3)GlcNAc,-0.281
same,glycan array binding signal (z-score),[8],2.44
"Regenerating Gene IV (Homo sapiens), Q9BYZ8",glycan array binding signal (z-score),Fuc(a1-2)Gal(b1-4)Glc6S,2.53
Avaren (Actinomycete K97),glycan array binding signal (z-score),[9],-0.138
same,glycan array binding signal (z-score),[10],-0.128
MpAFP RI GFP (Marinomonas primoryensis),glycan array binding signal (z-score),[11],-0.127
same,glycan array binding signal (z-score),[12],-0.303
same,glycan array binding signal (z-score),[4],-0.05
same,glycan array binding signal (z-score),[13],-0.295
6RG (Lolium perenne),glycan array binding signal (z-score),[14],7.3
same,glycan array binding signal (z-score),[15],6.52
"C3b (Homo sapiens), P01024",glycan array binding signal (z-score),[1],0.194
same,glycan array binding signal (z-score),[16],0.329
"PILRa (Mus musculus), Q2YSF3",glycan array binding signal (z-score),[5],0.037
same,glycan array binding signal (z-score),[17],0.134
same,glycan array binding signal (z-score),Fuc(a1-2)Gal(b1-3)GalNAc,-0.151
same,glycan array binding signal (z-score),[15],-0.127
same,glycan array binding signal (z-score),[10],-0.176
